Article PMC11995724, “Antibiotic target discovery by integrated phenotypic and activity-based profiling of electrophilic fragments” (Cell chemical biology, 2025)
The whole screen tested about 3,200 compounds, of which about 110 (3.4%) showed an effect of 50% or more. Only a selection was taken, and strong results are over-represented in it overall.

system: T1, V. cholerae SAD30; parameters: species or system S. aureus MSSA476 (TSB) or V. cholerae SAD30 (LB); 384-well bacterial growth screen at 25 uM, OD600 relative to DMSO control; details: relative growth, OD600, LB; 25 µM; inhibitor
T1 construct: SAD30

Structure (SMILES) | % of control remaining [%]
C=CC(=O)N(Cc1ccc(Cl)cc1Cl)CC1CCC(O)C1 (centres unmarked) [1-B04, N-[(2,4-dichlorophenyl)methyl]-N-[(3-hydroxycyclopentyl)methyl]prop-2-enamide] | 107.949
O=C(CCl)Nc1ccccc1F [4-M16, 2-chloro-N-(2-fluorophenyl)acetamide] | 98.3394
CC(Cl)C(=O)NC(=O)Nc1ccccc1 (centres unmarked) [5-I21, 3-(2-chloropropanoyl)-1-phenylurea] | 104.066
O=C(CCl)Cc1c(F)cccc1F [10-O15, 1-chloro-3-(2,6-difluorophenyl)propan-2-one] | 99.7467
C=CC(=O)N1CCC(F)CC1 [1-D14, 1-(4-fluoropiperidin-1-yl)prop-2-en-1-one] | 79.2444
CC(C)(C)c1ccc(CC(=O)CCl)cc1 [10-G19, 1-(4-tert-butylphenyl)-3-chloropropan-2-one] | 116.579
N#CC(=Cc1cc2ccccc2o1)C(=O)NCc1ccco1 [9-O08, 3-(1-benzofuran-2-yl)-2-cyano-N-[(furan-2-yl)methyl]prop-2-enamide] | 80.4215
Cc1ccc(N2C(=O)C=CC2=O)c([N+](=O)[O-])c1 [10-N13, 1-(4-methyl-2-nitrophenyl)-2,5-dihydro-1H-pyrrole-2,5-dione] | 27.1186
O=C(CCl)c1ccccn1 [10-J03, 2-chloro-1-(pyridin-2-yl)ethan-1-one] | 0
C=CC(=O)N1CCC(C(=O)N[C@H]2CC[C@@H]2O)(c2ccccc2)CC1 (racemic) [3-G08, rac-N-[(1R,2R)-2-hydroxycyclobutyl]-4-phenyl-1-(prop-2-enoyl)piperidine-4-carboxamide] | 93.3248
NS(=O)(=O)c1cccc(N2C(=O)C=CC2=O)c1 [10-I05, 3-(2,5-dioxo-2,5-dihydro-1H-pyrrol-1-yl)benzene-1-sulfonamide] | 102.396
O=C(CCl)N1CC(Cc2ccc(F)cc2F)C1 [5-G20, 2-chloro-1-{3-[(2,4-difluorophenyl)methyl]azetidin-1-yl}ethan-1-one] | 89.2718
N#Cc1ccccc1NC(=O)CCl [5-P04, 2-chloro-N-(2-cyanophenyl)acetamide] | 116.339
Cc1ccc(C(=O)c2c(NC(=O)CCl)sc3c2CCCC3)cc1 [6-A12, 2-chloro-N-[3-(4-methylbenzoyl)-4,5,6,7-tetrahydro-1-benzothiophen-2-yl]acetamide] | 94.644
CC(=O)N1c2ccc(C(=O)CCl)cc2CC1C (stereo not drawn) [10-I20, 1-(1-acetyl-2-methyl-2,3-dihydro-1H-indol-5-yl)-2-chloroethan-1-one] | 84.473
C=CCNC(=O)C(C#N)=Cc1cccc(C(F)(F)F)c1 [8-L09, 2-cyano-N-(prop-2-en-1-yl)-3-[3-(trifluoromethyl)phenyl]prop-2-enamide] | 71.8559
Cc1cc(F)c(C(=O)CCl)cc1F [10-L19, 2-chloro-1-(2,5-difluoro-4-methylphenyl)ethan-1-one] | 32.7294
C=CC(=O)Nc1c(OC)nc(Cl)nc1OC [1-B14, N-(2-chloro-4,6-dimethoxypyrimidin-5-yl)prop-2-enamide] | 48.0864
O=C1C=CC(=O)N1c1ccccc1Sc1ccccc1 [10-K12, 1-[2-(phenylsulfanyl)phenyl]-2,5-dihydro-1H-pyrrole-2,5-dione] | 28.0538

Structure (SMILES) | % of control remaining [%]
CSc1ccccc1NC(=O)CCl [4-E11, 2-chloro-N-[2-(methylsulfanyl)phenyl]acetamide] | 92.3011
C=CC(=O)NCCc1nc(-c2ccccc2)nn1C [2-M12, N-[2-(1-methyl-3-phenyl-1H-1,2,4-triazol-5-yl)ethyl]prop-2-enamide] | 85.4096
C=CC(=O)NC(C)c1cn(-c2ccccc2)nn1 (stereo not drawn) [1-N04, N-[1-(1-phenyl-1H-1,2,3-triazol-4-yl)ethyl]prop-2-enamide] | 110.893
CS(=O)(=O)c1ccc(C(=O)CCl)cc1 [10-I13, 2-chloro-1-(4-methanesulfonylphenyl)ethan-1-one] | 0
O=C(CCl)Nc1ccc(Oc2ccccc2)cc1 [4-J09, 2-chloro-N-(4-phenoxyphenyl)acetamide] | 97.6493
N#CC(=Cc1ccc(C#N)cc1)C(=O)N1CCCC1 [9-P21, 4-[2-cyano-2-(pyrrolidine-1-carbonyl)eth-1-en-1-yl]benzonitrile] | 93.8817
C=CC(=O)N1CCCC(c2nc(N(C)C)no2)C1 (centres unmarked) [3-A13, 1-{3-[3-(dimethylamino)-1,2,4-oxadiazol-5-yl]piperidin-1-yl}prop-2-en-1-one] | 112.204
O=C(CCl)c1c[nH]c(C(=O)N2CCCC2)c1 [10-A16, 2-chloro-1-[5-(pyrrolidine-1-carbonyl)-1H-pyrrol-3-yl]ethan-1-one] | 108.475
CC(CO)(Cc1ccc(F)cc1)NC(=O)CCl (stereo not drawn) [7-F06, 2-chloro-N-{2-[(4-fluorophenyl)methyl]-1-hydroxypropan-2-yl}acetamide] | 78.5065
O=C(CCl)c1ccc2[nH]c(=O)[nH]c2c1 [10-I14, 5-(2-chloroacetyl)-2,3-dihydro-1H-1,3-benzodiazol-2-one] | 105.513
Cc1cc(C(=O)CCl)c(C)n1CCc1cccs1 [10-F16, 2-chloro-1-{2,5-dimethyl-1-[2-(thiophen-2-yl)ethyl]-1H-pyrrol-3-yl}ethan-1-one] | 110.189
CC(C)CC(=O)Nc1ccc(C(=O)CCl)cc1 [10-N06, N-[4-(2-chloroacetyl)phenyl]-3-methylbutanamide] | 76.8362
CC1CN(c2ccc(NC(=O)C(C#N)=Cc3ccco3)cc2)CC(C)O1 (centres unmarked) [9-J09, 2-cyano-N-[4-(2,6-dimethylmorpholin-4-yl)phenyl]-3-(furan-2-yl)prop-2-enamide] | 84.3644
CN1C=C(C(F)(F)F)C=CC1=C(C#N)C(=O)Nc1ccccc1F [8-H20, 2-cyano-N-(2-fluorophenyl)-2-[1-methyl-5-(trifluoromethyl)-1,2-dihydropyridin-2-ylidene]acetamide] | 66.9613
O=C(CCl)Nc1ccccc1Sc1ccc(Cl)cc1 [4-O13, 2-chloro-N-{2-[(4-chlorophenyl)sulfanyl]phenyl}acetamide] | 72.9782
Cc1ccc(F)cc1NC(=O)CCl [4-O03, 2-chloro-N-(5-fluoro-2-methylphenyl)acetamide] | 106.103
CN(C)c1nc(N2CCOCC2)ncc1NC(=O)CCl [5-M22, 2-chloro-N-[4-(dimethylamino)-2-(morpholin-4-yl)pyrimidin-5-yl]acetamide] | 105.916
CN(CC(=O)Nc1cccc(Cl)c1)C(=O)CCl [5-F18, 2-chloro-N-{[(3-chlorophenyl)carbamoyl]methyl}-N-methylacetamide] | 84.0601
COc1cc([N+](=O)[O-])ccc1NC(=O)C(C)Cl (centres unmarked) [4-K12, 2-chloro-N-(2-methoxy-4-nitrophenyl)propanamide] | 93.5087

Structure (SMILES) | % of control remaining [%]
Cc1cccc(C=C(C#N)C(=O)Nc2ccc(C(=O)O)cc2)c1 [8-M21, 4-[2-cyano-3-(3-methylphenyl)prop-2-enamido]benzoic acid] | 75.7988
CCn1cc(NC(=O)CCl)cn1.Cl [6-I15, 2-chloro-N-(1-ethyl-1H-pyrazol-4-yl)acetamide hydrochloride] | 98.4359
COC(=O)c1cccc(C(=O)CCl)c1 [10-I11, methyl 3-(2-chloroacetyl)benzoate] | 32.4177
C=CC(=O)N1CCC(C(=O)NCCc2c(C)n[nH]c2C)CC1 [2-D04, N-[2-(3,5-dimethyl-1H-pyrazol-4-yl)ethyl]-1-(prop-2-enoyl)piperidine-4-carboxamide] | 106.099
Cc1cccc(CC(=O)CCl)c1 [10-I19, 1-chloro-3-(3-methylphenyl)propan-2-one] | 92.7333
CS(=O)(=O)N1CCc2cc(C(=O)CCl)ccc21 [10-B19, 2-chloro-1-(1-methanesulfonyl-2,3-dihydro-1H-indol-5-yl)ethan-1-one] | 18.0791
COc1ccc(C=C(C#N)C(=O)Nc2ccc(Cl)c(Cl)c2)cc1 [8-C03, 2-cyano-N-(3,4-dichlorophenyl)-3-(4-methoxyphenyl)prop-2-enamide] | 89.395
C=CC(=O)N1CCC(C(=O)N2Cc3ccc([N+](=O)[O-])cc3C2)CC1 [2-F04, 1-[4-(5-nitro-2,3-dihydro-1H-isoindole-2-carbonyl)piperidin-1-yl]prop-2-en-1-one] | 98.2245
CC(C)c1ccc(CC(=O)CCl)cc1 [10-I17, 1-chloro-3-[4-(propan-2-yl)phenyl]propan-2-one] | 115.644
Cc1c(Cl)cccc1N1C(=O)C=CC1=O [10-B17, 1-(3-chloro-2-methylphenyl)-2,5-dihydro-1H-pyrrole-2,5-dione] | 23.3781
O=C(CCl)Cc1ccc(F)c(F)c1 [10-O17, 1-chloro-3-(3,4-difluorophenyl)propan-2-one] | 19.3259
C=CC(=O)N1CCOCC1c1noc(C)n1 (centres unmarked) [3-O11, 1-[3-(5-methyl-1,2,4-oxadiazol-3-yl)morpholin-4-yl]prop-2-en-1-one] | 103.029
CN(Cc1ccc(N(C)C)cc1)C(=O)CCl.Cl [5-F06, 2-chloro-N-{[4-(dimethylamino)phenyl]methyl}-N-methylacetamide hydrochloride] | 92.298
C=CC(=O)N1Cc2ccccc2C[C@@H]1C(=O)NC1CC1 [2-G06, (3R)-N-cyclopropyl-2-(prop-2-enoyl)-1,2,3,4-tetrahydroisoquinoline-3-carboxamide] | 95.7541
CC(Cl)C(=O)NCc1cc(-c2ccccc2)on1 (centres unmarked) [7-A13, 2-chloro-N-[(5-phenyl-1,2-oxazol-3-yl)methyl]propanamide] | 82.868
O=C(CCl)Cc1ccc(C(F)(F)F)cc1 [10-C19, 1-chloro-3-[4-(trifluoromethyl)phenyl]propan-2-one] | 79.6415
C=CC(=O)NC(c1ccc(C)cc1)C(C)S(C)(=O)=O (centres unmarked) [2-A10, N-[2-methanesulfonyl-1-(4-methylphenyl)propyl]prop-2-enamide] | 94.3646
Cc1cc(C(=O)CCl)c(C)n1-c1ccccn1 [10-C16, 2-chloro-1-[2,5-dimethyl-1-(pyridin-2-yl)-1H-pyrrol-3-yl]ethan-1-one] | 41.1455
